The results in this text go back to PMC7862700, “An all-to-all approach to the identification of sequence-specific readers for epigenetic DNA modifications on cytosine”.

What all share (test): DAPPL (digital affinity profiling via proximity ligation, sequencing); 10 mM Tris-HCl pH 7.5, 50 mM NaCl, 1 mM DTT, 4% glycerol, room temperature, 30 min; GST-TFs on glutathione beads, 16-mer random dsDNA library, 0.1% formaldehyde crosslink after washing; high values mean tight binding
Common to all, as to conditions: protein: recombinant; tags: N-terminal GST; dsDNA, one strand shown

In one assay the target is T1, FLI1 (Homo sapiens, UniProt Q01543 1-452).
T1 sequence: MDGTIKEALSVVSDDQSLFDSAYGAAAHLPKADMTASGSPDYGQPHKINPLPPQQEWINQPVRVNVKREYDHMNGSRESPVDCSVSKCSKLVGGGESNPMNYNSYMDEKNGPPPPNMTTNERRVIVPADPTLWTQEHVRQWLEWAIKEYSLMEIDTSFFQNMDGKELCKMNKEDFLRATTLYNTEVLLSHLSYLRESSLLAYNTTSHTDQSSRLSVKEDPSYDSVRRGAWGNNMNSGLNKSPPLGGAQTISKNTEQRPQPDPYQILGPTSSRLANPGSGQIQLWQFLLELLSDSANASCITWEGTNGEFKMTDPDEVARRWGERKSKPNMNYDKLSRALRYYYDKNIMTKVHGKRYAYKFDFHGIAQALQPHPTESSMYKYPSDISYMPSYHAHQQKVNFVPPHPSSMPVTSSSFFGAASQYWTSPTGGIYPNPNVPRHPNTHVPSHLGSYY
An outline of the steps: (§1)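 Yeast served to express human transcription factors as GST fusions, which were then captured on glutathione beads and labelled with DNA barcodes. Pooled with a tag-only sample, they were incubated with 200 nmole of a 16-mer random double-stranded DNA library for 30 min at room temperature in Tris/NaCl/DTT/glycerol buffer, washed, crosslinked with 0.1% formaldehyde, ligated by proximity, amplified by PCR and sequenced. Dividing each hexamer's read frequency for a factor by its frequency for the tag-only sample gives the binding signal.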

In the next assay the target is T2, ELK1 (Homo sapiens, UniProt P19419 1-428).
T2 sequence: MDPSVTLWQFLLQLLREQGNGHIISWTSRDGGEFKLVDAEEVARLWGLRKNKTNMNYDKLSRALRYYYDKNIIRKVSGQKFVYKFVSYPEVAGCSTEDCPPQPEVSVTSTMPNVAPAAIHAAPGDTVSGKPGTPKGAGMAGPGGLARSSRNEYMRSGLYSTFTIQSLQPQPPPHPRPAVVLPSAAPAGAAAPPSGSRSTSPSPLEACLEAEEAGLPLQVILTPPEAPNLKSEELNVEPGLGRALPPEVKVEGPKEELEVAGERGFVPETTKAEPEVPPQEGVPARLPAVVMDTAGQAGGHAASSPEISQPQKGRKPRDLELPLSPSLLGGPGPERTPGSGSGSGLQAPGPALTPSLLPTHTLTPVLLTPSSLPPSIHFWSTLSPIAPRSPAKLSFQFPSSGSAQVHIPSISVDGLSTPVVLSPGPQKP
The essentials:
as §1

The next assay has as its target T3, GABPA (Homo sapiens, UniProt Q06546 1-454).
T3 sequence: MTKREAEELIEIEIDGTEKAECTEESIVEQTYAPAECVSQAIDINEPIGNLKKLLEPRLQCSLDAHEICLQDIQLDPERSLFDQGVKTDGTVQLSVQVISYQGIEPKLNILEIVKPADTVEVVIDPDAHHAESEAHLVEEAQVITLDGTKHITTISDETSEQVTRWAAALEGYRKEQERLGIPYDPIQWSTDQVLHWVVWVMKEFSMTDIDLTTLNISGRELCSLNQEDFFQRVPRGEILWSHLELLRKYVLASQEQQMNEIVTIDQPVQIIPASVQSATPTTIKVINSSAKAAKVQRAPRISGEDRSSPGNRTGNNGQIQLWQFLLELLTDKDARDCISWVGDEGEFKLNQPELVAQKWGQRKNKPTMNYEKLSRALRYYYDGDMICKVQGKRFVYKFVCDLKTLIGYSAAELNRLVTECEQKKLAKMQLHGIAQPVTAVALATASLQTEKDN
The essentials: as §1

A further assay addresses T4, ERG (Homo sapiens, UniProt P11308 1-479).
T4 sequence: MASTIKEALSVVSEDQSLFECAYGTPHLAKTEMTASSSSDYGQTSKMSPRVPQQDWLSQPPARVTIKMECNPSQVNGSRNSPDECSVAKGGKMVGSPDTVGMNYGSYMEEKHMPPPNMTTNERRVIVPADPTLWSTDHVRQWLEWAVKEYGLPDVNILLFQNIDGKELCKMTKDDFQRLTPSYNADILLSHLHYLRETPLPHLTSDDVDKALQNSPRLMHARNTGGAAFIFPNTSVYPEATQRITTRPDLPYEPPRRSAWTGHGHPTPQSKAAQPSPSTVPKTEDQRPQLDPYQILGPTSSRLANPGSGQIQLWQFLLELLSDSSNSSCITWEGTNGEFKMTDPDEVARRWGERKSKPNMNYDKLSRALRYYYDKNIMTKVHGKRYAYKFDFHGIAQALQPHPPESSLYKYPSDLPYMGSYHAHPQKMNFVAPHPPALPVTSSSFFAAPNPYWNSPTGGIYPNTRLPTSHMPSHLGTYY
An outline of the steps:
as §1

A further assay deals with ELF1 (Homo sapiens, UniProt P32519 1-619). An outline of the steps:
as §1

A further assay concerns the target T5, EHF (Homo sapiens, UniProt Q9NZC4 1-300).
T5 sequence: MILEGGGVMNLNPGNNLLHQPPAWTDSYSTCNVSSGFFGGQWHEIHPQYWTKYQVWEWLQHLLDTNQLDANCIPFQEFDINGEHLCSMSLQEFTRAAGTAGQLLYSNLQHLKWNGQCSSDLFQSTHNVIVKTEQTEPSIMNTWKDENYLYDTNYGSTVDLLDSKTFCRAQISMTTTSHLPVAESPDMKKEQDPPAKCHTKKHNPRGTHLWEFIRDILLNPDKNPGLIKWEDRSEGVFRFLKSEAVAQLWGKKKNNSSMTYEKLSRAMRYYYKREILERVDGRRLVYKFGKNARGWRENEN
The essentials: as §1

The target in a further assay is SPI1 (Homo sapiens, UniProt P17947 1-270). The essentials:
as §1

The target of the next assay is SPIB (Homo sapiens, UniProt Q01892 1-262). The essentials: as §1
SPIB, sequence (Q01892 whole entry): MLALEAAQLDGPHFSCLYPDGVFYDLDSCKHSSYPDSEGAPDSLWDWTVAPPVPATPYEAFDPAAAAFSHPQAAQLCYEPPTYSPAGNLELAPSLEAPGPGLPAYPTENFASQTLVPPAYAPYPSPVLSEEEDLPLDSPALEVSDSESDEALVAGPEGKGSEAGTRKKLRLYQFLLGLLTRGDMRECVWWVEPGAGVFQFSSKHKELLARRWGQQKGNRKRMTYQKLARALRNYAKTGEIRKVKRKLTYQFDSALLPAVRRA
For another assay, the target named is T6, ELK3 (Homo sapiens, UniProt P41970 1-407).
T6 sequence: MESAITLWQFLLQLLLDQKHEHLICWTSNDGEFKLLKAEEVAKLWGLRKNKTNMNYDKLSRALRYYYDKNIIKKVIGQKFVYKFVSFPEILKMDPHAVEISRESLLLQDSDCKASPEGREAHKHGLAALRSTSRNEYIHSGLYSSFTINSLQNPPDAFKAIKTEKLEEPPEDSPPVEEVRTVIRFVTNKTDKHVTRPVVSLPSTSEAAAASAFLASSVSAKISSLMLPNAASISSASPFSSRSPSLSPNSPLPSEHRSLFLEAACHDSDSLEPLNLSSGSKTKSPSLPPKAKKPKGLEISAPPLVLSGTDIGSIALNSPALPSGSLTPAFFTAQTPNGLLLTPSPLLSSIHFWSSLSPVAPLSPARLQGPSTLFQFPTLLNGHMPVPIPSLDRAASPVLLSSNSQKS
The essentials:
as §1

ELF1, sequence (P32519 whole entry): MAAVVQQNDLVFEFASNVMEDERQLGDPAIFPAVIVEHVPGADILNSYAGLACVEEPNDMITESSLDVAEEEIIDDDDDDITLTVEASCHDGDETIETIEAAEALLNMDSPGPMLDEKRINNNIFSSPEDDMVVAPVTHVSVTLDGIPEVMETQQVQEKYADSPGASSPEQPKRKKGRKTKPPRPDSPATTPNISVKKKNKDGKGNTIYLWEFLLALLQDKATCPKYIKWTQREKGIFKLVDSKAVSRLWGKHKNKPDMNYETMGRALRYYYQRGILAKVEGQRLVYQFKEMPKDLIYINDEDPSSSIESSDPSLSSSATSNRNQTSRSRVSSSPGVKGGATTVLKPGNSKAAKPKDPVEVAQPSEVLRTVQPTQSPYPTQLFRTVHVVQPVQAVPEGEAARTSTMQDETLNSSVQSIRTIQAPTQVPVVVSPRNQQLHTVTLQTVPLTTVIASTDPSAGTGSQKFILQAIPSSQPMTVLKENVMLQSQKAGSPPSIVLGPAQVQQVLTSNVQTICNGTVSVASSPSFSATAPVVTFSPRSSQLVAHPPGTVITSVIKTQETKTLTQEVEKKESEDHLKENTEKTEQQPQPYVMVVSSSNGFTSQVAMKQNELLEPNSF

Regarding TGTGCT, the binding signal in the assay with FLI1 is 1.13 fold enrichment (6-mer frequency, TF over GST control); with ELK1, 1.23 fold enrichment (6-mer frequency, TF over GST control); in the assay with GABPA, 1.24 fold enrichment (6-mer frequency, TF over GST control); with ERG, 1.23 fold enrichment (6-mer frequency, TF over GST control); in the assay with ELF1, 1.2 fold enrichment (6-mer frequency, TF over GST control); with EHF it was 1.11 fold enrichment (6-mer frequency, TF over GST control). Also, the binding signal with SPI1 was 1.24 fold enrichment (6-mer frequency, TF over GST control); with SPIB, 1.14 fold enrichment (6-mer frequency, TF over GST control); with ELK3 it was 1.16 fold enrichment (6-mer frequency, TF over GST control).

As to CGTTCT, the binding signal in the assay with FLI1 was 1.37 fold enrichment (6-mer frequency, TF over GST control); with ELK1, 1.41 fold enrichment (6-mer frequency, TF over GST control); with GABPA, 1.44 fold enrichment (6-mer frequency, TF over GST control); with ERG, 1.55 fold enrichment (6-mer frequency, TF over GST control); with ELF1, 1.5 fold enrichment (6-mer frequency, TF over GST control); in the assay with EHF it was 1.3 fold enrichment (6-mer frequency, TF over GST control). Further, the binding signal with SPI1 was 1.39 fold enrichment (6-mer frequency, TF over GST control); with SPIB, 1.43 fold enrichment (6-mer frequency, TF over GST control); with ELK3 it was 1.52 fold enrichment (6-mer frequency, TF over GST control).

On to GCCTTC, for which the binding signal with FLI1 was 1.41 fold enrichment (6-mer frequency, TF over GST control); with ELK1 it was 1.51 fold enrichment (6-mer frequency, TF over GST control); in the assay with GABPA, 1.54 fold enrichment (6-mer frequency, TF over GST control); with ERG, 1.52 fold enrichment (6-mer frequency, TF over GST control); in the assay with ELF1, 1.58 fold enrichment (6-mer frequency, TF over GST control); in the assay with EHF, 1.43 fold enrichment (6-mer frequency, TF over GST control). For the same sequence, the binding signal in the assay with SPI1 is 1.39 fold enrichment (6-mer frequency, TF over GST control); in the assay with SPIB, 1.54 fold enrichment (6-mer frequency, TF over GST control); with ELK3, 1.52 fold enrichment (6-mer frequency, TF over GST control).

As for AAGTAC, the binding signal in the assay with FLI1 is 1.52 fold enrichment (6-mer frequency, TF over GST control); with ELK1, 1.74 fold enrichment (6-mer frequency, TF over GST control); with GABPA it was 1.44 fold enrichment (6-mer frequency, TF over GST control); in the assay with ERG, 1.53 fold enrichment (6-mer frequency, TF over GST control); with ELF1, 1.49 fold enrichment (6-mer frequency, TF over GST control); with EHF, 1.59 fold enrichment (6-mer frequency, TF over GST control). The binding signal with SPI1 is 1.62 fold enrichment (6-mer frequency, TF over GST control); with SPIB it was 1.57 fold enrichment (6-mer frequency, TF over GST control); with ELK3, 1.73 fold enrichment (6-mer frequency, TF over GST control).

In the case of TACAGA, the binding signal was 1.08 fold enrichment (6-mer frequency, TF over GST control) with FLI1; 1.14 fold enrichment (6-mer frequency, TF over GST control) with ELK1; 1.25 fold enrichment (6-mer frequency, TF over GST control) with GABPA; 1.11 fold enrichment (6-mer frequency, TF over GST control) with ERG; 1.14 fold enrichment (6-mer frequency, TF over GST control) with ELF1; 1.11 fold enrichment (6-mer frequency, TF over GST control) with EHF. Further, the binding signal with SPI1 is 1.13 fold enrichment (6-mer frequency, TF over GST control); with SPIB it was 1.16 fold enrichment (6-mer frequency, TF over GST control); with ELK3, 1.06 fold enrichment (6-mer frequency, TF over GST control).

As for ATGGCC, the binding signal was 1.31 fold enrichment (6-mer frequency, TF over GST control) with FLI1; 1.42 fold enrichment (6-mer frequency, TF over GST control) with ELK1; 1.45 fold enrichment (6-mer frequency, TF over GST control) with GABPA; 1.46 fold enrichment (6-mer frequency, TF over GST control) in the assay with ERG; 1.35 fold enrichment (6-mer frequency, TF over GST control) with ELF1; 1.27 fold enrichment (6-mer frequency, TF over GST control) in the assay with EHF. Further, the binding signal in the assay with SPI1 is 1.37 fold enrichment (6-mer frequency, TF over GST control); with SPIB, 1.39 fold enrichment (6-mer frequency, TF over GST control); with ELK3, 1.24 fold enrichment (6-mer frequency, TF over GST control).

For AAAATC, the binding signal in the assay with FLI1 is 1.16 fold enrichment (6-mer frequency, TF over GST control); with ELK1 it was 1.11 fold enrichment (6-mer frequency, TF over GST control); in the assay with GABPA, 1.22 fold enrichment (6-mer frequency, TF over GST control); with ERG it was 1.18 fold enrichment (6-mer frequency, TF over GST control); with ELF1 it was 1.15 fold enrichment (6-mer frequency, TF over GST control); with EHF, 1.2 fold enrichment (6-mer frequency, TF over GST control). The binding signal was 1.14 fold enrichment (6-mer frequency, TF over GST control) in the assay with SPI1; 1.17 fold enrichment (6-mer frequency, TF over GST control) with SPIB; 1.1 fold enrichment (6-mer frequency, TF over GST control) in the assay with ELK3.

As for GTATTA, the binding signal is 1.17 fold enrichment (6-mer frequency, TF over GST control) in the assay with FLI1; 1.2 fold enrichment (6-mer frequency, TF over GST control) with ELK1; 1.07 fold enrichment (6-mer frequency, TF over GST control) with GABPA; 1.12 fold enrichment (6-mer frequency, TF over GST control) in the assay with ERG; 1.11 fold enrichment (6-mer frequency, TF over GST control) with ELF1; 1.03 fold enrichment (6-mer frequency, TF over GST control) with EHF. The binding signal with SPI1 is 1.04 fold enrichment (6-mer frequency, TF over GST control); in the assay with SPIB, 1.07 fold enrichment (6-mer frequency, TF over GST control); with ELK3, 1.06 fold enrichment (6-mer frequency, TF over GST control).
